Rows were chosen to be rich in hits. Some 2.4% of all compounds tested hit in one or more screens of this group.
D2 PAM-1 = human D2 receptor positive allosteric modulation; AID 624464; 0.23% of 360,000 active; P14416; potentiation, % (concentration not given with the values); DiscoveRx D2 beta-arrestin cells, luminescence, 90 min; 100% = 57 uM dopamine signal; in the data active = potentiation above about 50%
Target sequence (P14416 whole entry, looked up): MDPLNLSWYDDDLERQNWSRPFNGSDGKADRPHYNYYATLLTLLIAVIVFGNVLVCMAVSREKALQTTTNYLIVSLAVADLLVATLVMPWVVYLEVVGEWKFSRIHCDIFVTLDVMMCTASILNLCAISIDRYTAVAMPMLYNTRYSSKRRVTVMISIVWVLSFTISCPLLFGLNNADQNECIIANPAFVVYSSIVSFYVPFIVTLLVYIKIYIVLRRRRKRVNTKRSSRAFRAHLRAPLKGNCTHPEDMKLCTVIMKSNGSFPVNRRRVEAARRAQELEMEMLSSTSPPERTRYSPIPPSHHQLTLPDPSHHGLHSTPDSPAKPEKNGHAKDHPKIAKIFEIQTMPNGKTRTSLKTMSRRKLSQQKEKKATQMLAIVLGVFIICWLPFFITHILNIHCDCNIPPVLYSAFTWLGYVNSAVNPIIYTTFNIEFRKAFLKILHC
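PathHunter beta-arrestin assay in DiscoveRx D2 cells. Compounds were added with an EC20 of dopamine (50 nM final) for 90 min at 37 deg C. Luminescence was read 1 h after detection reagent, with 57 uM dopamine as the EC100 control.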
D2 ag-1 = D2 dopamine receptor (human) agonism; P14416; HEK293 T-REx D2 cells, calcium flux agonist mode; activation, % at 2 µM; 0.53% of 340,000 active; AID 485358;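 active = activation over 3 SD above normal in the single-dose calcium agonist read, cut at about 30% in these data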
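Tetracycline-induced HEK293 T-REx cells with force-coupled D2 receptor, plated overnight at 30 C, loaded with no-wash calcium dye. After a 10 s baseline, compound was pin-added and calcium flux read kinetically for 180 s; calcium rises flagged agonists.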
D2 antag = antagonizes the human D2 dopamine receptor. P14416. inhibition, % at 10 µM. AID 485344. HEK293 TREx D2 cells, calcium flux, dopamine EC80. 2% of 340,000 active; in the data active = inhibition above about 30%; inactive = below that, where a call was filed
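HEK293 T-REx D2 cells, tet-induced, calcium dye no-wash. Cpd pintool add, 180 s kinetic, then EC80 DA, 180 s kinetic. Ca flux read.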
D2 ag-2 = human D2 receptor agonism in beta-arrestin assay. P14416. 0.084% of 360,000 active. DiscoveRx PathHunter D2 beta-arrestin, luminescence, 90 min; 100% = 57 uM dopamine signal. activation, % (test concentration not listed); in the data active = activation above about 40%
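Agonist mode: compounds alone added to overnight-plated D2 PathHunter cells for 90 min at 37 C, with 57 uM final dopamine (EC100) defining full response. Beta-arrestin recruitment detected by chemiluminescent reagent, read after 1 h at ambient temperature.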
D2 PAM-2 = D2 dopamine receptor (human) potentiation | P14416 | HEK293 T-REx D2, calcium flux, EC20 dopamine potentiation | potentiation, % at 10 µM | 0.34% of 340,000 active;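 active = potentiation over 3 SD above the plate norm, cut at about 30% in these data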
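Potentiation of an EC20 dopamine calcium response is measured in a force-coupled, tetracycline-inducible Hek293 Trex D2 line. Compound-only kinetic reads over 180 s flag agonists before dopamine addition.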
D3 ag = activates human D3 dopamine receptor beta-arrestin recruitment; shares compounds with D2 ag-1; DiscoveRx D3 beta-arrestin cells, luminescence, 90 min; Potency, µM (highest dose often 76.9 µM), actives largely listed as activators; 4% of 2,300 active; note: nearly all actives have a fitted effect of over 70% in size
D2 ag-3 = D2 receptor agonism, beta-arrestin counterscreen; 5.9% of 2,300 active; DiscoveRx PathHunter D2 beta-arrestin, luminescence, 90 min; response scale: percent relative to full dopamine signal; shares compounds with D2 ag-1; AID 720507; Potency, µM (titrated, usually from 76.9 µM), most hits filed as activators; note: nearly all actives have a fitted effect of over 70% in size
Of the large screens only hits and unclear results are named; the others gave an inactive call (follow-up assays come after a bar, where shown). Unless noted, calls come from the whole dose curve; as a rule, active = well fitted activation curve with a large enough effect; inconclusive = small, poorly fitted or top-dose-only effect; inactive = flat fitted curve, though single readings scatter.

C/C(=C\c1ccccc1)CN1CCN(c2ccccc2F)CC1	D2 antag 67 | D3 ag inactive | D2 ag-3 inactive
O=C(c1[nH]nc2c1CCc1ccccc1-2)N1CCN(Cc2ccc3c(c2)OCO3)CC1	D2 antag 70.5, D2 ag-2 inconclusive | D3 ag inactive | D2 ag-3 inconclusive
CC(C)(C)OC(=O)N1CCC(N2CCN(Cc3ccccc3)C(=O)C2=O)CC1	none (no result: D2 PAM-1, D2 antag, D2 ag-2)
CCOc1ccc(OCCN(C)Cc2ccccc2)cc1	none
CCOC(=O)c1ccc(N2C(=O)c3[nH]nc(-c4ccc(C)cc4)c3C2c2cccc(F)c2)cc1 (configuration not stated)	none (no result: D2 PAM-1, D2 antag, D2 ag-2)
Nc1nc(CN2CCN(c3ccccc3F)CC2)nc(Nc2ccc3c(c2)OCCO3)n1	D2 ag-1 72.1, D2 antag 54.0, D2 ag-2 inconclusive | D3 ag inactive | D2 ag-3 inconclusive
CCOC(=O)c1c(C)[nH]c(C)c1C(=O)Cn1nnc(-c2ccccc2C)n1	none | D3 ag inactive | D2 ag-3 inactive
CCN(C[C@H]1N[C@@](C)(C(=O)OC)[C@H]2C(=O)N(C)C(=O)[C@@H]12)S(=O)(=O)c1ccc(OC)cc1	none (no result: D2 ag-1, D2 antag, D2 PAM-2)
Cc1cc(Oc2ccc(=O)n(C)n2)nc(SCCOc2ccccc2)n1	none
CCn1cc(C(=O)NCCc2ccc(Cl)cc2)c(=O)c2cc(S(=O)(=O)N(C)C)ccc21	none
Oc1ccc(CCNc2c3ccccc3nc3ccccc23)cc1O	D2 ag-1 90.9, D2 antag 91.2, D2 ag-2 130.1 | D3 ag 11.2µM | D2 ag-3 5.01µM
CC(=O)Nc1ccc(N/C=C2/CCCC2=O)cc1	none
CCCCNC(=O)CC(NS(=O)(=O)c1ccc(C)cc1)c1ccco1 (configuration not stated)	none
Cc1ccc(/C=C/c2onc(C)c2S(=O)(=O)N2CCC(C(=O)N(CCC(C)C)Cc3ccco3)CC2)cc1	none (no result: D2 PAM-1, D2 antag, D2 ag-2)
COc1ccc(-n2c(Cc3cccn3C)nnc2SCC(=O)N2CCCC2)cc1	D2 ag-1 59.2 | D3 ag inactive | D2 ag-3 inactive
OCC1(Cc2cccc(C(F)(F)F)c2)CCN(Cc2cc3ccccc3o2)CC1	D2 ag-1 49, D2 ag-2 51 | D3 ag inconclusive | D2 ag-3 40µM
Cc1ccc(C(C)C)c(OCCCNCc2cccnc2)c1	none
Cc1cc(C)n(C(=O)CNc2cccc(Cl)c2C)n1	none
Cc1sc2ncnc(N3CCCCC3)c2c1C	none
Cc1ccc(OCCCCN(C)Cc2ccccc2)c(Br)c1	none
COc1cc(C(C)=O)ccc1OCC(O)CN1CCN(c2ccccc2)CC1 (configuration not stated)	D2 ag-1 85, D2 antag 85, D2 ag-2 46 | D3 ag inconclusive | D2 ag-3 inconclusive
